Inconclusive results are not listed. Unless noted, the call rests on the fitted dose curve; in most records, active means well fitted curve in either direction with a large enough effect (not every such curve was filed as active); inconclusive means small, poorly fitted or top-dose-only effect, or another doubt; inactive means flat fitted curve, though single readings scatter.
Experiments:
[1] = AP1 Signaling Pathway (AID 357); settings: ME-180 AP-1-bla reporter, EGF-induced, beta-lactamase ratio, 5 h; at 17.2 µM (top of the series) unless noted;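 further: ME-180 reporter cells stimulated with EGF at its EC50 level; on the % scale 0 is the no-effect control and ±100 the full control effect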
Summary of the method: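 Beta-lactamase reporter under AP-1 response element, ME-180 background. Stimulus: EC50 EGF. Compound exposure 5 h, 37 °C. Detection: CCF4, 2.5 h RT, 460/530 nm. Values: AC50 from titration.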

[2] = NFAT Signaling Pathway (AID 444); settings: Jurkat NFAT-bla M1, carbachol, beta-lactamase ratio, 5 h; at 17.2 µM (top of the series) unless noted;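 further: carbachol stimulus at about its EC50 of 1 µM final; on the % scale 0 is the no-effect control and ±100 the full control effect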
Summary of the method: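 Jurkat cells carrying an NFAT-driven β-lactamase reporter and co-transfected muscarinic M1 receptor were treated with compound plus carbachol (1 uM final, an EC50 level) for 5 h at 37 °C. CCF4 loading followed for 1 h at RT; 460/530 nm ratio gave %activity.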

[3] = Stat Signaling Pathway (AID 446); settings: ME-180 (cervical carcinoma) SIE beta-lactamase reporter, IL-6 stimulated, 5 h; at 17.2 µM (top of the series) unless noted;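 further: ME-180 cervical cancer cells given 40 pM IL-6 alongside compound; SIE-controlled beta-lactamase reporter measured as 460/530 nm FRET emission ratio; on the % scale 0 is the no-effect control and ±100 the full control effect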
Summary of the method: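 Normalization used AC90 stimulation (300 pM IL-6) and AC90 inhibition (125 nM pan-JAK inhibitor at 40 pM IL-6). The underlying signal is SIE-driven beta-lactamase in ME-180 cells after 5 h IL-6 exposure with compound.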

[4] = target: Glucocorticoid receptor (Homo sapiens) (UniProt P04150); assay: GR-GFP Redistribution (AID 450;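 active means compounds whose dose series gives a full or clear partial fitted curve of increased nuclear translocation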; further: potency means the concentration at half of the fitted maximal effect); settings: U2OS GR-GFP nuclear translocation, laser cytometry, 2 h; series mostly up to 20.6 µM
Glucocorticoid receptor (Homo sapiens), sequence (P04150 whole entry, looked up): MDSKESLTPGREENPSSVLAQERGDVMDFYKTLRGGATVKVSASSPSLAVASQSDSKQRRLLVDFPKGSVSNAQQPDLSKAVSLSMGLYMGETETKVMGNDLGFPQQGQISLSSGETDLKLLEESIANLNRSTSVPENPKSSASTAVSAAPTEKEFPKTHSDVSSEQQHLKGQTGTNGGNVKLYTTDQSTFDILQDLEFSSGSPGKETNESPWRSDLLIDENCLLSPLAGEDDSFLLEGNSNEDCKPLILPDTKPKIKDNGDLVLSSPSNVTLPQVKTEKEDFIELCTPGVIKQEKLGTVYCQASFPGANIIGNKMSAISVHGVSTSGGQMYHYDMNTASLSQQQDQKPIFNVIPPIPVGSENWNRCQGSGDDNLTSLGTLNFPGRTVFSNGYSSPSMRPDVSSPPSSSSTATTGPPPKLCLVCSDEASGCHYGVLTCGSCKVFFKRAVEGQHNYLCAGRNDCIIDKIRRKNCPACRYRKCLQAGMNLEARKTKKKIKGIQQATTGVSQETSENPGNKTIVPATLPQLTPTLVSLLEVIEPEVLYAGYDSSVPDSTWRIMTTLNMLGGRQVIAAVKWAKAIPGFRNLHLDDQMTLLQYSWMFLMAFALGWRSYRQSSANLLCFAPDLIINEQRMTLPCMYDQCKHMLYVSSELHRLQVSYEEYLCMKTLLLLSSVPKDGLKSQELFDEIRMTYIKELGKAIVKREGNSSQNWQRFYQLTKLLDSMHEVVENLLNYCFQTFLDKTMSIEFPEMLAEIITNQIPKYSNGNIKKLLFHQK

COc1cc(S(=O)(=O)N2CCN(c3ccc(F)cc3)CC2)ccc1Cl
inactive: activity change, negative = inhibition [1] 5.09% | activity change, negative = inhibition [2] -11.7% | activity, negative = inhibition [3] -12.1% | Potency [4] > 20.6 µM

Cn1c(/C(C#N)=C/Nc2ccccn2)nc2ccccc21
inactive: activity change, negative = inhibition [1] -8.79% | activity change, negative = inhibition [2] -5.83% | activity, negative = inhibition [3] 8.51% | Potency [4] > 20.6 µM

Cc1ccc(S(=O)(=O)N(CC(O)CN(C)C)c2ccccc2)cc1 (stereo not drawn)
inactive: activity change, negative = inhibition [1] 6.2% | activity change, negative = inhibition [2] -0.131% | activity, negative = inhibition [3] 7.64% | Potency [4] > 20.6 µM

N#Cc1c(SCC(=O)O)nc(N2CCCCC2)c2c1CCCC2
inactive: activity change, negative = inhibition [1] 6.2% | activity change, negative = inhibition [2] 10.4% | activity, negative = inhibition [3] -7.23% | Potency [4] > 20.6 µM

Cc1c(CCC#N)c(N2CCCCC2)n2c(nc3ccccc32)c1C#N
inactive: activity change, negative = inhibition [1] -4.98% | activity change, negative = inhibition [2] -11.4% | activity, negative = inhibition [3] 10.9% | Potency [4] > 20.6 µM

CCc1cc(=O)oc2cc(C)c(CN3CCCC3)c(O)c12
inactive: activity change, negative = inhibition [1] -8.92% | activity change, negative = inhibition [2] -9.64% | activity, negative = inhibition [3] -10.7% | Potency [4] > 20.6 µM

CCOc1ccc(S(=O)(=O)N(C)C)cc1-c1nc2c(C(C)(C)C)nn(C)c2c(=O)[nH]1
inactive: activity change, negative = inhibition [1] 5.08% | activity change, negative = inhibition [2] 8.6% | activity, negative = inhibition [3] -17.2% | Potency [4] > 20.6 µM

CC1(c2cnc(Nc3ccccc3)s2)CCC(=O)O1 (stereo not drawn)
inactive: activity change, negative = inhibition [1] -10.6% | activity change, negative = inhibition [2] -7.05% | activity, negative = inhibition [3] 22.3% | Potency [4] > 20.6 µM

COc1cc(C(=O)Nc2ccc(O)cc2C(=O)O)ccc1OC(C)=O
inactive: activity change, negative = inhibition [1] -6.46% | activity change, negative = inhibition [2] 22.4% | activity, negative = inhibition [3] 6.09% | Potency [4] > 20.6 µM

O=C(Nc1ccccn1)NC(C(F)(F)F)C(F)(F)F
inactive: activity change, negative = inhibition [1] -3.59% | activity change, negative = inhibition [2] 6.68% | activity, negative = inhibition [3] -3.68% | Potency [4] > 20.6 µM

COc1ccccc1OCC(=O)Nc1ccc(S(=O)(=O)Nc2cc(C)nc(C)n2)cc1
inactive: activity change, negative = inhibition [1] -4.5% | activity change, negative = inhibition [2] -9.32% | activity, negative = inhibition [3] -5.19% | Potency [4] > 20.6 µM

COc1ccc(C2C(C#N)=C(N)SC(N)=C2C#N)cc1OC
inactive: activity change, negative = inhibition [1] 5.54% | activity change, negative = inhibition [2] 29.6% | activity, negative = inhibition [3] 3.8% | Potency [4] > 20.6 µM

Cc1ccc(S(=O)(=O)/C(C#N)=C/c2c(N3CCN(C)CC3)nc3ccccn3c2=O)cc1
inactive: activity change, negative = inhibition [1] -12.9% | activity change, negative = inhibition [2] -5.08% | activity, negative = inhibition [3] 1.8% | Potency [4] > 20.6 µM

COc1ccc(CCNc2nc3c(c(=O)n(C)c(=O)n3C)n2C)cc1OC
inactive: activity change, negative = inhibition [1] -2.56% | activity change, negative = inhibition [2] 3.63% | activity, negative = inhibition [3] -0.466% | Potency [4] > 20.6 µM

O=C1C(=O)N(CCN2CCOCC2)C(c2ccccn2)/C1=C(/O)c1ccc(F)cc1 (stereo not drawn)
inactive: activity change, negative = inhibition [1] 10.4% | activity change, negative = inhibition [2] 21.3% | activity, negative = inhibition [3] -1.73% | Potency [4] > 20.6 µM

CC(C)Nc1nc(NC(C)C)nc(N(C)n2cnnc2)n1
inactive: activity change, negative = inhibition [1] 9.58% | activity change, negative = inhibition [2] -6.19% | activity, negative = inhibition [3] 4.66% | Potency [4] > 20.6 µM

O=C(NCCO)c1cccc2c1C(=O)c1ccccc1-2
inactive: activity change, negative = inhibition [1] 9.17% | activity change, negative = inhibition [2] 2.44% | activity, negative = inhibition [3] 10.7% | Potency [4] > 20.6 µM

Source: PubChem BioAssay (NCATS)
